Consider 25 compounds from PubChem BioAssay AID651636 (Sanford-Burnham Center for Chemical Genomics, 2012).

Structures are written as SMILES. Screen size: about 360,000 compounds; about 3,000 (0.83%) were called active. The full list was thinned out, with actives kept by preference. Values without a mark were called inactive. No stated cut-off is given here; in the data, active means inhibition above about 38%; inactive means the rest.

Chain of G-protein coupled receptor 183 (Homo sapiens) (P32249 whole entry, looked up, the tested form may be a part): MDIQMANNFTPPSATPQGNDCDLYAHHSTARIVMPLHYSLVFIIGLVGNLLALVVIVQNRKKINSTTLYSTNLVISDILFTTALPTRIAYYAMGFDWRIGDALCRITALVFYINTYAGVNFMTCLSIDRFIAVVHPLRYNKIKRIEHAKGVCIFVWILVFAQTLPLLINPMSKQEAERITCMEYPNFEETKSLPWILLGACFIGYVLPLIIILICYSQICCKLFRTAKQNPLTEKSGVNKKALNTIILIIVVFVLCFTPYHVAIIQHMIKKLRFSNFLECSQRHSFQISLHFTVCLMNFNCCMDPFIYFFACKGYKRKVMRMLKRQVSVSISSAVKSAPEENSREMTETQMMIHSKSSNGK

This experiment has as its target G-protein coupled receptor 183 (Homo sapiens) (UniProt P32249). Briefly: blockers of oxysterol-driven EBI2 arrestin signaling – cell-based, luminescence, 7a,25-OHC stimulation, uHTS, primary screen (AID 651636).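 Further: enzyme fragment complementation signal reports receptor beta-arrestin coupling in cells; 0% = agonist plus DMSO wells and 100% = wells without agonist.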 Particulars: EBI2 beta-arrestin recruitment, 7a,25-OHC stimulated, at 5 µM, hits give high values.
A word on the inhibition: it is the drop in the measured response relative to a control, in per cent. On to `CC(=O)OC1C2(CC3N4C(=O)C5(CO)SSC4(CC31O)C(=O)N5C)OC(C)C(C)(C)C2=O` (stereo not given), for which the inhibition was 94.4% (active).

`O=C(COc1ccc2ccccc2c1)N1CCN(Cc2ccncc2)CC1`: the inhibition is 66.2% (active).

Take `C[C@H]1CN([C@@H](C)CO)C(=O)CCCn2nncc2CO[C@H]1CN(C)C(=O)Oc1cccc2ccccc12`: the inhibition is -6.15%.

On to `COc1ccc(NC(=O)c2cn(CCC#N)nc2-c2ccc([N+](=O)[O-])cc2)cc1`, for which the inhibition is -6.27%.

For the compound `COC(=O)C1=C(c2ccc(OCc3ccccc3)cc2)C[C@@H]2CC[C@H]1N2C(=O)NCc1cccc(F)c1`, the inhibition was 64.5% (active).

`CC(=O)Nc1ccccc1C(=O)OCC(=O)c1cccc2ccccc12`: the inhibition was 12.7%.

In the case of `CC(C)(C)[C@]1(O)C[C@@H]2OC(=O)C[C@@]23C(=O)O[C@@H]2OC(=O)[C@H](O)[C@]213`, the inhibition is -2.99%.

For `CN(C)c1nc(N(C)C)nc(N(C#N)CCCl)n1`, the inhibition is 2.53%.

In the case of `COc1cccc(C(=O)N2C[C@H]3C[C@@H](C2)c2cccc(=O)n2C3)c1`, the inhibition is -6.08%.

Turning to `Cc1cc(C)c2c(c1)NP(=S)(c1ccccc1)N2` (stereo not given), the inhibition is 11.1%.

Consider `O=C1NC(=O)N(CCc2ccc(F)cc2)C(=O)/C1=C/C=C/c1ccccc1`, for which the inhibition was 58.5% (active).

Consider `CC[N+](CC)(CC)CCCCCCCCCC[N+](CC)(CC)CC`, for which the inhibition is 2.47%.

On to `CC(C)c1ccc(OCC(=O)N2CCCN(C)CC2)cc1`, for which the inhibition is 2.02%.

With `COC(=O)C1=C(c2ccc(OCc3ccccc3)cc2)C[C@@H]2CC[C@H]1N2C(=O)NCc1ccc(Cl)cc1`, the inhibition is 22.1%.

`O=C(CCC(=O)N1C[C@H]2C[C@@H](C1)c1cccc(=O)n1C2)NCc1ccccc1C(F)(F)F`: the inhibition is -0.966%.

Take `CC(c1ccccc1)(c1ccccc1)c1ccncc1`: the inhibition is 11.4%.

Turning to `COC(=O)C1=C(c2ccccc2OCc2ccccc2)C[C@@H]2CC[C@H]1N2C(=O)NCc1ccc(OC)cc1`, the inhibition is 26.2%.

Consider `CN(c1ccccc1)c1ccc([N+](=O)[O-])c2nonc12`, for which the inhibition was 1.86%.

As to `COC(=O)C1=C(c2cccc(OCc3ccccc3)c2)C[C@@H]2CC[C@H]1N2C(=O)NCc1ccc(Br)cc1`, the inhibition is 19%.

On to `O=C(CN1CCCCC1)Nc1ccc(Br)cc1C(=O)c1ccccc1Cl`, for which the inhibition was -11.6%.

Regarding `CCOP(=S)(OCC)C(O)CCCCCn1c(=O)c(F)cn(C2CCCO2)c1=O` (stereo not given), the inhibition was -1.97%.

Take `COC(=O)C1=C(c2ccc(F)cc2OCc2ccccc2)C[C@@H]2CC[C@H]1N2C(=O)NCc1ccc(OC)c(OC)c1`: the inhibition is 9.54%.

Take `O=C(Cc1ccccc1[N+](=O)[O-])N1CCN(Cc2ccc3c(c2)OCO3)CC1`: the inhibition is 5.95%.

`CCc1ccc(OCC(=O)N2CCN(CC(=O)Nc3ccccc3Cl)CC2)cc1`: the inhibition is 73.1% (active).

Take `CCC(=O)c1ccc(OCC(=O)N2CCN(CC(=O)Nc3ccc(C)cc3)CC2)cc1`: the inhibition was 6.66%.
